Screening data (PubChem)
Compounds with a hit are over-represented: about 10% of the library has one in this group of screens.
JMJD2A Tudor inh: inhibitors of human JMJD2A Tudor domain; Potency, µM (series often up to 114 µM), most hits filed as inhibitors; O75164; AlphaScreen JMJD2A-Tudor / H3K4me3 peptide binding; 4.4% of 390,000 active; further: nearly all actives have a fitted effect of over 50% in size
Target sequence (O75164 whole entry, looked up, the tested form may be a part): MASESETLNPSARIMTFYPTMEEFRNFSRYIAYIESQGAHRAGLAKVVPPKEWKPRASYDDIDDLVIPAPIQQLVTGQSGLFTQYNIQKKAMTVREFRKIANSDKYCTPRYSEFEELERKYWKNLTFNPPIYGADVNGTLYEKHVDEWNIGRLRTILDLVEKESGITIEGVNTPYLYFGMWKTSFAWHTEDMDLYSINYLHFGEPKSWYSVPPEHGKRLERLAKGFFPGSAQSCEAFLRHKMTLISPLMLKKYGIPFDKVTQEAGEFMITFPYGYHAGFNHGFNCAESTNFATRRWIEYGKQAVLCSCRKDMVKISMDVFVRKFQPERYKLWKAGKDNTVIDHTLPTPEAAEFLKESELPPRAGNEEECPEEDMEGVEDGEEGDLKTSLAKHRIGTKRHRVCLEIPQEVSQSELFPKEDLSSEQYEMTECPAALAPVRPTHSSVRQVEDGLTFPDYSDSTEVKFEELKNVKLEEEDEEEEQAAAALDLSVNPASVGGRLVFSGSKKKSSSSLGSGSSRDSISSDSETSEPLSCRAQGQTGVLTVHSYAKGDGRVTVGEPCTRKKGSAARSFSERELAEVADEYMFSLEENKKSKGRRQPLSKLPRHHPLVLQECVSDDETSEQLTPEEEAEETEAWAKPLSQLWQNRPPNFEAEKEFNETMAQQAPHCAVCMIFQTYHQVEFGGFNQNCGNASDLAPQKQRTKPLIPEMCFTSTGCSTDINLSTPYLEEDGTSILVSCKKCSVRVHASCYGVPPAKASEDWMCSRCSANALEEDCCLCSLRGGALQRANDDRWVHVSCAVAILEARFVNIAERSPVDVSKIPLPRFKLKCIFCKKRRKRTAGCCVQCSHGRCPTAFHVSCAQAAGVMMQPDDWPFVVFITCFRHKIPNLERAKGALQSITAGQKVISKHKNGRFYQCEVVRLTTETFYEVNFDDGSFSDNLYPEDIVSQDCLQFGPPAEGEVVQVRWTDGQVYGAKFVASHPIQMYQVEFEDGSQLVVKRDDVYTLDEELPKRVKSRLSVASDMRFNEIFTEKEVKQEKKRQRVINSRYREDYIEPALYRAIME
GLS inhibitor: blocks human kidney-isoform glutaminase activity; O94925; GLS enzymatic activity, qHTS titration; Potency, µM (doses to about 45.5 µM), most hits filed as inhibitors; 0.21% of 410,000 active
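Two-point fluorescence kinetic (t0, 30 min RT) for hKGA; glutamate detected via glutamate oxidase–HRP–Amplex Red. Substrate: 1 mM L-glutamine solution; buffer 45 mM KH2PO4, pH 8.2.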
HP1b chromo inh: HP1-beta chromodomain-methylated histone interaction inhibition; P83916; AlphaScreen HP1-beta / biotin-H3K9me3 peptide binding; Potency, µM (series often up to 114 µM), most hits filed as inhibitors; 0.56% of 390,000 active; AID 540317; further: nearly all actives have a fitted effect of over 70% in size
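HP1-beta protein (50 nM final) preincubated 30 min at room temperature with biotinylated H3(1-18)K9me3 peptide (50 nM) in PBS pH 7.4, 0.01% Tween-20, then compound added for 30 min. AlphaScreen streptavidin donor/nickel chelate acceptor beads (10 ug/mL final), 30 min dark, luminescence read.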
G9a block: inhibitors of human histone lysine methyltransferase G9a | 8.8% of 350,000 active | G9a H3K9 monomethylation, AlphaScreen, 2 h | AID 504332 | Q96KQ7 | Potency, µM (highest dose often 102 µM), hits mostly inhibitors; further: nearly all actives have a fitted effect of over 75% in size
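Step 1: enzyme (final 20 nM) with compound, 15 min RT. Step 2: substrate peptide 500 nM and SAM 20 uM, 2 h RT. Step 3: anti-H3K9me1 antibody and AlphaScreen beads, 10 min, then plate read.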
BAZ2B block: BAZ2B (human) inhibition; AlphaScreen BAZ2B-H3K14Ac peptide displacement; Potency, µM (doses to about 114 µM), usual class: inhibitors; 4.4% of 360,000 active; Q9UIF8; further: nearly all actives have a fitted effect of over 60% in size
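Multi-concentration screen (max 110 uM) measuring displacement of acetylated histone H3 peptide from BAZ2B by AlphaScreen, using 50 nM protein, 50 nM peptide and 10 ug/mL streptavidin donor plus Ni-chelate acceptor beads.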
Each line names hits and unclear results; the compound was inactive in the other large screens. The call rests on the fitted dose curve; in most records, active means well fitted curve in the direction sought with a large enough effect; inconclusive means small, poorly fitted or top-dose-only effect, or another doubt; inactive means no such curve, though single readings can be large; an effect the other way counts as inactive or inconclusive.

COc1ccc(-c2cc(=O)[nH][nH]2)cc1OC	G9a block inconclusive
OCCN1CCN(c2ncnc3c2c(-c2ccccc2)cn3-c2ccc(Br)cc2)CC1	JMJD2A Tudor inh 35µM, G9a block 35µM, BAZ2B block 45µM
Cc1cccc(NC(=O)C(C)N2C(=O)c3ccccc3S2(=O)=O)n1 (configuration not stated)	none
CN1CCc2c(sc3c2c(=O)n(-c2ccccc2)c2nnc(SCc4ccc(F)cc4)n32)C1	none (no result: G9a block, BAZ2B block)
C=CCNC(=S)NNC(=O)COc1cccc(Cl)c1	G9a block 25µM
Cc1ccnc(N=O)c1	JMJD2A Tudor inh 20µM, HP1b chromo inh inconclusive (no result: G9a block, BAZ2B block)
Cc1cc(N2C(=O)C(O)=C(C(=O)c3cc4ccccc4o3)C2c2cccc(Br)c2)no1 (configuration not stated)	JMJD2A Tudor inh inconclusive, GLS inhibitor inconclusive, BAZ2B block inconclusive
O=C(Nc1ccc2oc(-c3ccncc3)nc2c1)c1ccc(F)cc1	JMJD2A Tudor inh inconclusive, BAZ2B block 50µM
COc1nccnc1NS(=O)(=O)c1ccc(NC(=S)NC(=O)c2ccc(F)c(F)c2)cc1	G9a block 50µM, BAZ2B block inconclusive
c1ccc(CC2CCN(C3=Nc4cccc5cccc3c45)CC2)cc1	JMJD2A Tudor inh 22.4µM, HP1b chromo inh inconclusive, G9a block inconclusive, BAZ2B block 50.1µM
CCN(CC)c1ccc(/C=N/NC(=O)Cc2nnc(NC(=O)Nc3ccccc3)s2)cc1	G9a block inconclusive
COc1cc(CC2COC(c3ccc(O)c(OC)c3)C2COC(C)=O)ccc1O (configuration not stated)	JMJD2A Tudor inh 50.1µM, GLS inhibitor 11.2µM, HP1b chromo inh inconclusive, G9a block inconclusive, BAZ2B block 39.8µM
COc1ccc(NC(=O)c2ccc3c(c2)NC(=O)CS3)cc1S(=O)(=O)Nc1ccc(Br)cc1	none (no result: G9a block)
Fc1ccc(C(CCNCc2ccccn2)c2ccc(Cl)cc2)cc1 (configuration not stated)	JMJD2A Tudor inh inconclusive, HP1b chromo inh inconclusive, BAZ2B block inconclusive
O=C(Nc1nc(-c2ccc(Br)cc2)ns1)c1ccccc1F	none
CCOC(=O)/C(N=Nc1c(C)n(C)n(-c2ccccc2)c1=O)=C(/O)c1ccccc1	BAZ2B block inconclusive
COc1ccc(CN2CCCCC2c2cccnc2)c(OC)c1C (configuration not stated)	G9a block 79µM, BAZ2B block inconclusive
Cc1ccccc1-c1nc(CN2CCN(C(=O)c3ccco3)CC2)c(C)o1	G9a block 50µM
O=C(c1ccco1)N1CCN(CC2CC3C=CC2C3)CC1 (configuration not stated)	JMJD2A Tudor inh 1.4µM, G9a block inconclusive, BAZ2B block 50µM
COc1ccc(-n2c(C)nc3cc(C(=O)NC4CCCC4)ccc32)cc1	none
O=C1c2ccccc2S(=O)N1c1cccc(F)c1 (configuration not stated)	none (no result: JMJD2A Tudor inh, HP1b chromo inh, G9a block, BAZ2B block)
COc1cc(/C=N/Nc2nc3ccccc3[nH]2)ccc1O	BAZ2B block inconclusive
O=C(COC(=O)C1CCCCC1)Nc1ccc(N2CCCCC2)cc1	JMJD2A Tudor inh inconclusive, HP1b chromo inh inconclusive, G9a block 11µM, BAZ2B block inconclusive
COc1ccc(S(=O)(=O)N2CCC(C(=O)Oc3ccc(C)cc3)CC2)cc1OC	none
O=C(Cc1c(F)cccc1Cl)OCC(=O)N1CCN(c2ccccc2)CC1	none (no result: G9a block, BAZ2B block)
Cc1ccc(NC(=S)N(Cc2ccc(Cl)cc2)Cc2ccc(C(=O)O)cc2)cc1Cl	G9a block 39.8µM
COC(=O)c1ccc2c(=O)sc(N3CCC(C(N)=O)CC3)nc2c1	G9a block inconclusive
O=C(CSc1ccc([N+](=O)[O-])cc1)NNC(=O)c1ccccc1F	G9a block 50µM
O=C(CC(NCCc1ccccc1)C(=O)O)Nc1ccc(O)cc1 (configuration not stated)	G9a block 22.4µM, BAZ2B block inconclusive (no result: JMJD2A Tudor inh, GLS inhibitor, HP1b chromo inh)
O=C(N/N=C/c1ccc(O)cc1O)c1ccc(CN2C(=O)c3cccc4cccc2c34)cc1	G9a block 79.4µM
CCCCn1c(N)c(N(CCC(C)C)C(=O)C2CC(=O)N(c3ccc4c(c3)OCCO4)C2)c(=O)[nH]c1=O (configuration not stated)	G9a block inconclusive
Cc1ccc(N2C(=N)/C(=C3/Nc4ccccc4S3)C(c3ccccc3)C2=O)cc1 (configuration not stated)	JMJD2A Tudor inh inconclusive, G9a block 35.5µM
Nc1nc(C(=O)N2CCOCC2)nn1S(=O)(=O)c1ccc(Cl)cc1	JMJD2A Tudor inh 14.1µM, G9a block inconclusive
N#CC1=C(SCC(=O)c2cc3ccccc3oc2=O)NC(=O)C(C#N)C12CCCC2 (configuration not stated)	G9a block inconclusive
CCNc1nc(SC(C)C(=O)OC)nc(N(C)C)n1 (configuration not stated)	none
CCn1cc(C(=O)NCc2ccc(Cl)cc2)c(=O)c2cc(S(=O)(=O)N(C)C3CCCCC3)ccc21	none (no result: BAZ2B block)
COc1cc2c(cc1OC)C1O[C@](CCCCN3C(=O)c4ccccc4C3=O)(C2)Oc2c1c(=O)oc1ccccc21	none (no result: JMJD2A Tudor inh, GLS inhibitor, HP1b chromo inh, G9a block)
Cc1ccc2oc(C(=O)N(C)CCC(O)c3ccccc3)c(C)c2c1 (configuration not stated)	none
COc1ccccc1N1CCN(CCN(C(=O)c2ccc(I)cc2)c2ccccn2)CC1	G9a block 21µM (no result: JMJD2A Tudor inh, GLS inhibitor, HP1b chromo inh, BAZ2B block)
Cc1ccc(C(=O)OCC(=O)NCc2ccco2)s1	JMJD2A Tudor inh 35µM, G9a block 79µM
O=C(N/C=C/c1ccco1)OCc1ccccc1	G9a block 50.1µM, BAZ2B block inconclusive
C[C@H](c1ccccc1)N1C[C@H](COCc2ccccc2)Oc2cc(N3CC[C@@H](O)C3)ccc2S1(=O)=O	none (no result: JMJD2A Tudor inh, HP1b chromo inh, G9a block, BAZ2B block)
COc1cc2oc(=O)cc(-c3ccc(-c4ccc(CO)cc4)cc3)c2c(OC)c1OC	none (no result: BAZ2B block)
CCOc1cc(-c2sc(Nc3ccccc3)n[n+]2C)ccc1OC	G9a block 44.7µM, BAZ2B block inconclusive
CC(C)(C)c1ccc(S(=O)(=O)c2cn(CC(=O)Nc3ccccc3)c3ccccc3c2=O)cc1	none
Cc1cc(/C=N/N2CCN(C)CC2)c(C)n1-c1ccc(Cl)cc1	JMJD2A Tudor inh 50.1µM, HP1b chromo inh inconclusive, G9a block 44.7µM, BAZ2B block inconclusive
Cc1ccc(-c2n[nH]c(=S)n2/N=C/c2c(C)nn(-c3ccccc3)c2C)cc1	JMJD2A Tudor inh 79µM, G9a block 10µM
Cc1c(C(=O)NNC(=S)Nc2ccc(S(N)(=O)=O)cc2)oc2ccccc12	JMJD2A Tudor inh inconclusive, G9a block 11µM
CC(=O)c1cccc(NC(=O)c2cccc(NC(=O)c3ccco3)c2)c1	G9a block 45µM, BAZ2B block 79µM
C/C(=N\NC(=O)c1cccc(S(=O)(=O)N2CCOCC2)c1)c1ccc(C#N)cc1	G9a block 40µM, BAZ2B block inconclusive
COc1ccc(S(=O)(=O)N(C(=O)c2ccco2)c2cc3sc(=O)oc3c3ccccc23)cc1	JMJD2A Tudor inh inconclusive, HP1b chromo inh inconclusive, G9a block 1.4µM, BAZ2B block inconclusive
CC1(C)CC(N2CCCC2)=CC(=[N+]2CCCC2)C1	G9a block inconclusive, BAZ2B block 79µM
CCN(CC)S(=O)(=O)c1ccc(O)c(NC(=O)c2ccc(N3CCOCC3)c([N+](=O)[O-])c2)c1	HP1b chromo inh inconclusive, G9a block 7.08µM
S=c1[nH]ncn1/N=C/c1cccs1	JMJD2A Tudor inh 4.5µM, G9a block 7.9µM
CCOC(=O)CSc1nc2c(c(=O)[nH]c(=O)n2C)n1CCc1ccccc1	none
COC(=O)/C=C1\N/C(=N\c2nc(C)cc(C)n2)N(c2ccc(C)c(C)c2)C1=O	JMJD2A Tudor inh 28.2µM, G9a block inconclusive
O=C(NCc1ccccc1)c1cc(C2COCCN2C(=O)C2CC2)on1 (configuration not stated)	none (no result: JMJD2A Tudor inh, HP1b chromo inh, G9a block, BAZ2B block)
O=C(C1CCC(CNS(=O)(=O)c2cccc3cccnc23)CC1)N1CCCC1 (configuration not stated)	none
